Source: PubChem
Sampled rows, rich in hits. Any-hit rate of the full collection: about 4.4%.
SKKanGAS inh – S. pyogenes SKKanGAS growth inhibitors in kanamycin, primary screen, streptokinase expression inhibitor project, SKKanGAS strain, BacTiter-Glo luminescence | 6 h | inhibition, % at 7.5 µM | 300,000 compounds, 1.3% hits | AID 1662, 2009;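 active = mean replicate score, as percent of positive control median, at least 50; inconclusive = mean below 50 but one replicate at or above 50; inactive = mean and every replicate below 50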;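 also: strain carries kanamycin resistance gene driven by streptokinase promoter and grows in 40 µg/ml kanamycin; loss of luminescence reflects streptokinase promoter inhibition or plain growth inhibition; 0% = median of DMSO wells and 100% = positive control at its reference dose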
PfHsp90 yeast 2 – growth inhibition of PfHsp90-expressing yeast, primary screen, antimalarial PfHsp90 inhibitor project, S. cerevisiae, BacTiter-Glo luminescence, single point, set 2. BacTiter-Glo ATP, 48 h; yeast lacking PDR1 and PDR3 efflux regulators. inhibition, % at 9.4 µM. 310,000 compounds, 0.32% hits;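 active = every replicate shows inhibition above about 80%, whatever the replicate mean, limit read from the data; inconclusive = mean inhibition reaches the set limit but some replicate falls short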;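 also: 0% = DMSO neutral controls and 100% = 20 µM radicicol positive controls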
TIM10 inh – growth inhibitors of isogenic TIM10 control yeast, primary screen, counter-screen for tim10-1 yeast inhibitor project, luminescence, uHTS; S. cerevisiae TIM10 strain growth, BacTiter-Glo luminescence, 24 h; inhibition, % at 10 µM; 330,000 compounds, 1.4% hits; AID 463195, 2010;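 active = inhibition of 40% or more at the single tested concentration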;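 also: wild-type TIM10 isogenic control strain grown at permissive 25 °C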
tim10-1 inh – growth inhibitors of tim10-1 mutant yeast, primary screen, luminescence, uHTS; 330,000 compounds, 2.2% hits; S. cerevisiae tim10-1 ts strain growth, BacTiter-Glo, 24 h; AID 463190, 2010; inhibition, % at 20 µM;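 active = inhibition of at least 40%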;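 also: mutant grown at 25 °C; 0% = DMSO wells with yeast and 100% = wells holding no yeast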
tim23-1 inh – growth inhibitors of tim23-1 mutant yeast, primary screen, luminescence, uHTS; AID 463212, 2010; S. cerevisiae tim23-1 growth, BacTiter-Glo luminescence, 24 h; 330,000 compounds, 1.3% hits; inhibition, % at 20 µM;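 active = growth inhibition of the mutant yeast at or above 50%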;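 also: temperature-sensitive mutant grown at 25 °C; plate controls were DMSO-treated mutant yeast for no effect and medium wells lacking yeast for full effect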
* hit, by the source's call; ? = inconclusive; . = no result shown.

SMILES | SKKanGAS inh | PfHsp90 yeast 2 | TIM10 inh | tim10-1 inh | tim23-1 inh
Cc1ccc(C(=O)NCCNC(=O)c2ccccn2)cc1 | 1.1 | 20.1 | -16.4 | -31.1 | -8.3
CSc1ccc(/C=C/c2ccc3cccc(O)c3n2)cc1 | 100.5* | 59.5 | -2.7 | 3.7 | -2.3
N=C1/C(=C\c2ccc(-c3cccc(C(=O)O)c3)o2)C(=O)N=C2SC=C(c3ccccc3)N12 | 79.0* | -11.0 | 14.0 | 13.1 | 13.0
CC(/C=C1\SC(=S)N(NC(=O)c2ccc(C)cc2)C1=O)=C\c1ccccc1 | 5.4 | . | 10.7 | 8.7 | 2.0
CC(C)CC(=O)NC(NC(=S)Nc1sc2c(c1C#N)CCCC2)C(Cl)(Cl)Cl (centres undefined) | 56.0* | . | 7.2 | 13.1 | 15.9
COc1ccccc1/C=C(/C(=O)OCC(=O)Nc1cc(C)ccc1C)c1ccccc1 | 55.4* | -2.0 | 10.6 | 31.2 | 1.7
CSc1nc(Oc2ccc3ccccc3c2)c2sccc2n1 | 54.4* | 3.7 | -2.6 | 7.2 | 8.2
CC(C)(C)c1ccc(NC(=O)COC(=O)c2ccc(NS(=O)(=O)c3ccc(F)c(F)c3)cc2)cc1 | 54.0* | 0.8 | -2.0 | 5.3 | 13.9
COc1ccc(N2CCN(C(=O)c3sc4nc(-c5ccc(F)cc5)cn4c3C)CC2)cc1 | 4.5 | -7.8 | -15.9 | -6.8 | 5.2
CCCCn1c(O)c(N=NC(=O)c2ccncc2)c2cc(Br)ccc21 | 83.4* | 6.1 | 7.9 | -3.3 | 1.0
Cc1c(C(=O)OCC(=O)Nc2cccc(S(N)(=O)=O)c2)oc2c1ccc1ccccc12 | 65.8* | -15.2 | -7.5 | 8.4 | 3.8
CC(=O)c1cccc(NC(=S)NC(=O)c2ccccc2)c1 | -18.2 | 18.6 | -7.3 | 31.0 | 33.4
O=C(N/N=C/c1ccc([N+](=O)[O-])o1)c1cn(-c2ccccc2)nc1-c1ccc(Cl)cc1 | 107.2* | . | 29.7 | 25.6 | -0.5
c1ccc(-c2nc3ccccc3c3nc4ccccc4n23)cc1 | -3.1 | -8.5 | 15.7 | 26.6 | 5.9
CCc1sc(N(C(=O)Cc2ccccc2)c2cccc(F)c2)nc1-c1ccc(C)cc1 | 59.4* | 10.1 | 24.5 | 13.4 | 9.8
O=C(Nc1nnc(-c2ccncc2)o1)c1ccc2ccccc2c1 | 77.8* | -30.3 | -7.4 | 4.4 | 3.1
COCCCN(C(=O)Nc1ccc(C)c(C)c1)C(C)c1ccccn1 (centres undefined) | -1.8 | 19.9 | -2.2 | 25.2 | 14.8
Cc1sc2cc3c(c(C(=O)c4ccccc4)[n+]2c1C)-c1cccc2cccc-3c12 | 55.1* | . | . | . | .
CCCN(Cc1ccccc1)C(=S)Nc1ccc(OC(F)F)cc1 | -12.3 | -2.6 | 24.1 | 25.1 | 33.3
Cc1ccc(C)n1-c1sc2c(c1C#N)CCC(C)C2 (centres undefined) | 62.2* | -0.9 | 2.0 | 29.5 | 22.6
CC(C)(C)NC(=O)NC(=O)COC(=O)c1cccc(NS(=O)(=O)c2ccc(F)c(F)c2)c1 | 6.5 | -2.2 | -3.8 | 2.1 | 12.4
COc1ccc(/C=C/C(=O)Nc2ccccc2)cc1OC | -8.0 | 17.9 | 14.7 | -33.4 | 40.4
O=C1c2cc(O)cc(O)c2C(=O)c2c1cc(O)c([C@@H](CO)CCO)c2O | 17.2 | 27.5 | 3.1 | 10.3 | 3.5
Cc1cccc(NNC(=O)C2CCC2)c1 | 0.7 | 9.2 | -60.7 | -87.2 | -14.5
Cc1nn(CC(=O)NNC(=O)c2ccccc2F)c([N+](=O)[O-])c1Br | -1.2 | . | 12.0 | -0.8 | 2.9
SMILES | SKKanGAS inh | PfHsp90 yeast 2 | TIM10 inh | tim10-1 inh | tim23-1 inh
Cc1ccc(C(=O)n2c3ccccc3c3ccccc32)cc1 | 67.0* | . | 4.3 | 0.0 | 21.0
C=C(C)COc1ccc(-c2ncncc2Oc2ccc(OC)cc2)c(O)c1 | 55.3* | . | 19.7 | 7.5 | 20.8
CCCn1cnc2cc(NC(=O)c3ccco3)ccc21 | 0.4 | 6.4 | -0.1 | 0.0 | 46.0
O=C(COc1ccc(C(=O)c2ccccc2)cc1)Nc1cccnc1 | -13.4 | -4.4 | -2.2 | -61.3 | 2.7
FC(F)Sc1ccc(NC(=S)NC(c2ccccc2)c2ccccc2)cc1 | 125.5* | -21.0 | 12.0 | 7.8 | 1.3
COc1ccc(NS(=O)(=O)c2ccc3ccccc3c2)c2ncccc12 | 94.3* | -93.2 | 12.3 | 24.7 | 4.9
O=C(NNC1=Nc2ccccc2SC1)c1ccc(Cl)cc1 | 90.5* | -19.3 | -14.3 | 7.4 | -6.0
COc1ccccc1-n1c(SCC(=O)Nc2ccc(C)cc2)nc(O)cc1=O | 63.4* | -1.9 | 12.8 | 15.1 | 6.2
O=C1OC(c2ccccc2)(c2ccc3cc(O)ccc3c2)c2ccccc21 (centres undefined) | . | 112.8* | . | . | .
Cc1cc(C(=O)N2CCCC(N3CCN(c4cccc(Cl)c4)CC3)C2)nn1C (centres undefined) | -5.3 | 10.5 | 1.2 | 4.3 | 1.6
CCN(c1ccccc1)S(=O)(=O)c1ccc(Cl)c(C(=O)NC2CCN(Cc3ccccc3)CC2)c1 | . | -14.4 | . | . | .
Cc1ccc(/C=C2\Oc3cc(OC(=O)N4CCOCC4)ccc3C2=O)cc1 | -0.7 | 14.2 | 15.3 | 16.1 | 13.8
N[C@@H](C(=O)N[C@@H]1C(=O)N2C(C(=O)O)=C(Cl)CS[C@H]12)c1ccccc1 | 104.7* | -3.3 | 3.4 | -10.2 | -5.2
COc1ccccc1C(=O)NC(=O)COC(=O)CNC(=O)c1ccccc1F | . | 18.7 | -0.7 | 13.1 | 4.0
COc1ccc(NC(=O)c2c[nH]n3c(=O)cc(C4CCN(C(=O)OC(C)(C)C)CC4)nc23)cc1Cl | 52.2* | -5.0 | 4.9 | 7.7 | 12.6
COC(=O)c1c(C)nc2ccccc2c1C(=O)O | -0.2 | -9.6 | 9.7 | 25.2 | 2.8
COc1ccc(NC(=O)C(=O)NNC(=O)C(C)Oc2ccc(Cl)cc2Cl)cc1 (centres undefined) | 71.2* | -8.0 | -30.6 | -28.5 | -19.0
CCOc1cc(NC(=S)NCCc2ccccc2)c(OCC)cc1NC(C)=O | 5.6 | -8.8 | 6.1 | 5.1 | 5.2
CCCCCCCCCCCCCCCC[N+](C)(C)Cc1ccc(F)cc1 | . | 115.2* | . | . | .
c1ccc(COc2cncc(-c3cccnc3)c2)cc1 | . | 1.5 | -3.8 | 4.7 | 9.4
S=C1SCN(Cc2cccnc2)CN1Cc1cccnc1 | -1.0 | 85.1* | -0.3 | -44.3 | 40.9
COc1ccc(CNC(=O)c2ccc(NC(=O)C3=CSCCO3)cc2)cc1 | -7.4 | -3.5 | 10.1 | 16.3 | -5.5
CC(=NNC(=S)N(Cc1ccccn1)Cc1ccccn1)c1cnccn1 | . | 110.3* | . | . | .
CCCCn1c(O)c(C(CC)=Nc2ccc3c(c2)CCC3)c(=O)[nH]c1=O | 52.5* | -3.3 | 31.2 | 12.0 | 3.9
COC(=O)/C=C1\C(=O)N(c2nc3ccc(OC)cc3s2)C(=S)N1c1ccc(F)cc1 | -9.3 | . | 9.0 | 24.0 | 16.4
